The source of these data is the supplement of paper PMC6555819.

This assay concerns RARb:RXRa (NR concentration 270 nM, RXRa partner concentration 90 nM). As to the kind of experiment: PBM binding z-score (relative to random genomic background probes); higher = stronger binding; sequences stand for … in GC…GCGATTGACAGCGTAGAATGAAGG
An outline of the steps: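 Regression normalization was applied to scanned fluorescence from custom Agilent 4×180K protein-binding microarrays. Before scanning, arrays were incubated 1 h with ligand-free nuclear receptor dimers, and binding was detected with antibodies against each partner (one per run). Binding z-scores use the random background probes as reference.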
ATCGAAAGATCGTGAGGTGAGTATACAGAAAGGC registered a PBM binding z-score of 0.133.
In turn, CCTCGGAGGACCACAGGAGGTCAGAGCTGCCAGA came in with a PBM binding z-score of 2.18.
Consider TCGAGTAGGTTACCAATGGGGTATTCAGCTTTCT, for which the PBM binding z-score is 0.76.
Under AGAACGAGGGCACGCTGAGATGATAGCAGAGTAG stands 2.5.
Sequence ATCTCTAAGTAAAGTTCAGTGAAAGATCGATAGA returned a PBM binding z-score of 2.63.
For TCTTGTAGATCAAAAGAGGTTAAGAAAGTGCGCT the value was 0.887; for ATATGTAGGTTAAGGGTCATTCAGGTTGGTTCGC, 3.79.
The sequence CGAACTAGGTCACTGACAGGACAGTGAATAGTAA displayed a PBM binding z-score of 3.9.
CCTACTGGGCCATCACGTCATTGATATCAACGTT: the PBM binding z-score was 0.25.
In the case of ACCATTAGTTGAGACGAGGGCAACCGATAGGTTG, the PBM binding z-score amounted to 1.18.
In turn, TCGAGTAGGTTACCAATGGGGCATTCTGCTTTCT came in with a PBM binding z-score of 0.902.
Under CAAACTAGGTCAAGAGGTCAATGTCCGCTTCCCG stands 5.3.
For TAGCCTAGGTCATTCATGGGCCAGTATAGAAAGC the value was 3.66.
For GCTTACGGGTCAAAGGTAATAGCATGAATAGAAT the value was 3.87.
TTACCAAGGTAAAGGTCGTTGATCCCTCTGTAGA displayed a PBM binding z-score of 2.14.
The sequence TCTTGTAGATCAACAGGGGGTTAAGAAAGATCGA registered a PBM binding z-score of 1.71.
Under CAAACTAGGTCAAGGCCAAAGTCGGTTTGTGCCA stands 4.25; under CCAGACAGTTGAGAAGGTAACTCAGCCTCGATTA, 0.189.
